According to PubChem BioAssay AID903 (National Center for Advancing Translational Sciences (NCATS), 2007):
About 340 (0.62%) of roughly 55,000 compounds were called active. Where a call stands in place of a potency, no number is given. About 3% were inconclusive and are not listed. Calls follow the shape of the dose curve; as a rule, active = well fitted cell-killing curve with a large enough effect; inconclusive = small, poorly fitted or top-dose-only effect; inactive = no such curve, though single readings can be large or run the other way. Only a selection was taken, and actives are over-represented in it overall.

Experiment: qHTS Screen for Compounds that Selectively Target Cancer Cells with p53 Mutations: Cytotoxicity of p53 Null Cells at the Permissive Temperature; also: nearly all actives have a fitted effect of over 55% in size
Conditions: H1299-neo p53 null cells, ATP luminescence, 24 h, 32C; series mostly up to 46.1 µM
Excerpt: NIH Chemical Genomics Center [NCGC] NIH Molecular Libraries Screening Centers Network [MLSCN] MLSCN Grant: 1 X01 MH079844-01 Assay Submitter (PI): Dr. SUN, YI, University of Michigan NCGC Assay Overview: Synthetic Lethal Screen for Compounds to Kill Cancer Cells with p53 Mutation. Tumor suppressor gene p53 serves as a major cellular barrier against tumorigenesis. […] The goal of this screening is to identify small molecule probes that selectively kill cancer cells with mutations in p53. This screening was carried out using two lines of H1299 lung cancer cells. The H1299-p53 A138V line express a temperature sensitive p53 mutant (p53ts) in which the mutant p53 protein (A138V) is in the mutant confirmation when grown at 39C (the nonpermissive temperature) and in the wild type conformation when grown at 32C (the permissive temperature). A H1299-neo line (p53 null) grown at both 39C and 32C were used as counter-screens to filter out false positive associated with temperature shifting. The small molecular compounds that selectively target mutant p53-containing cancer cells were selected as candidate probes for further study. A cytotoxicity assay based on the measurement of ATP contents in cells was used in this screen. Concentration-responses of all the compounds in the library collection were determined in qHTS using the cell lines and temperature conditions as above.
NCGC Assay Protocol Summary: Both the H1299-p53A138V and H1299-neo cell lines were provided by Dr.Yi Sun, a PI at the University Michigan. The cells were maintained and cultured at 37C. The resuspended frozen cells were used to plate the cells in the 1536-well assay plates at a density of 600 cells per well in 5 ul medium. The assay plates with the cells were incubated at 37C for 16 to 30 hours before the experiments. The library compounds in DMSO solution were added to the cells in assay plates and incubated 24 hours at 39C (for mutant p53 conformation) or 32C (for normal p53 conformation as control). An ATP_lite assay kit (PerkinElmer) was used to determine the cell viability. Tomaxifen (100uM) was used as the positive control for cell killing. Data were normalized to the controls for basal activity (DMSO only) and 100% killing (100uM tamoxifen). AC50 values were determined from concentration-response data modeled with the standard Hill equation. P53 assay protocol: 1. Reagent; 5 uL H1299-p53A138V or H1299-neo cell cells/well 2. Time; overnight; 37C incubation 3. Compounds; 23 nL; 5.9 nM to 46 uM 4. Controls; 23 nL; Tamoxifen 100 uM 5. Time; 24 hr; 32C incubation 6. Reagent; 3 uL; ATP_Lite reagent 7. Time; 20 min; Room Temperature 8. Detection; Luminescence; Viewlux plate reader Keywords: p53, synthetic lethal, cancer, cell viability, cytotoxicity, H1299 cell line, luminescence, MLSMR, MLSCN, NIH Roadmap, qHTS, NCGC
Potency is read from the fitted curve at half-maximal effect.

Compound | Potency
CC(C)C(=O)Nc1cccc(NC(=O)c2ccc([N+](=O)[O-])cc2Cl)c1 | inactive
CC(=O)c1cccc(NC(=O)CSc2nc3c(c(=O)[nH]2)CCC3)c1 | inactive
O=C(OCc1cc(=O)n2nc(C3CC3)sc2n1)c1ccccc1Cl | inactive
CCCc1nn2c(=O)cc(COC(=O)c3ccc(NC(=O)C(C)Oc4ccccc4)cc3)nc2s1 (configuration not stated) | inactive
O=C(NCCc1ccccn1)c1cc(-c2ccc(Cl)cc2)nc2ccccc12 | inactive
Cc1cc(C)cc(NC(=O)Cc2csc(C)n2)c1 | inactive
CCC(=O)Nc1ccc(C)cc1-c1nc2ccccc2n(Cc2ccccc2)c1=O | inactive
COc1ccc(CNC(=O)c2ccc3c(O)c(S(=O)(=O)c4ccccc4)c(=O)[nH]c3c2)cc1 | inactive
CCCCCn1c(CCNC(=O)c2ccc(F)cc2)nc2ccccc21 | inactive
COc1ccc(N2CCN(c3nc(-c4ccccc4F)nc4ccccc34)CC2)cc1 | inactive
Cc1c(C(=O)NCc2ccccc2Br)oc2ccc3c(c12)C(=O)CC(C)(C)O3 | 10 µM (active)
COc1cc(C(=O)Nc2ccc(OCc3cc(=O)n4cc(C)sc4n3)cc2)cc(OC)c1OC | inactive
Clc1ccc(-n2nnnc2-c2cnc(-c3ccccn3)nc2-c2cccs2)cc1 | inactive
Cc1ccc2[nH]cc(CCCN3C(=O)c4ccccc4C3=O)c2c1 | inactive
COc1ccccc1N1CCN(c2ccc(=O)n(CC(=O)NCc3ccc(OC(C)C)cc3)n2)CC1 | inactive
COC(=O)c1cc2occc2n1Cc1nc(-c2ccc(C)cc2)oc1C | inactive
Cc1ccc(C)c(N2CCN(C(=O)C3CCC(CNS(=O)(=O)c4cccs4)CC3)CC2)c1 (configuration not stated) | inactive
CC1CCN(C(=O)Cn2c(=O)n(-c3ccc(Cl)cc3)c(=O)c3c4c(sc32)CCC4)CC1 | inactive
O=C(CCC(=O)N1CC2CCCN2c2ccccc21)NCc1ccccc1Cl (configuration not stated) | inactive
O=C(NCc1ccccc1)C(=O)NCC(c1ccco1)S(=O)(=O)c1ccc(Cl)cc1 (configuration not stated) | inactive
CCOc1ccccc1C(=O)Nc1ccc(S(=O)(=O)N2CCCCC2c2cccnc2)cc1 (configuration not stated) | inactive
O=S(=O)(c1ccc(Br)cc1)c1nnn2c1nc(N1CCOCC1)c1sccc12 | inactive
COc1ccc(-c2cc(C(=O)Nc3sc4c(c3C(N)=O)CCCC4)no2)cc1 | inactive
COc1ccccc1C1C(C(=O)N2CCCCC2)=C(C)Nc2nc3ccccc3n21 (configuration not stated) | inactive

Compound | Potency
O=C(NC1CCCCC1)c1ccc2c(c1)N(Cc1ccc(Cl)cc1)C(=O)c1ccccc1S2=O (configuration not stated) | inactive
CCOc1ccccc1CNC(=O)Nc1cn(CC(C)C)c(=O)c2ccccc12 | inactive
O=C(CSc1nc2nccnc2c(=O)n1CCc1c[nH]c2ccccc12)Nc1ccccc1F | inactive
Cc1ccc(NC(=S)N2CCN(c3ncccn3)CC2)cc1C | inactive
CCn1c(O)c(N=NC(=O)c2cccc(S(=O)(=O)N3CCCCC3)c2)c2ccccc21 | inactive
O=C(NCc1ccc(F)cc1)c1ccc(Cn2c(SCc3ccc(F)cc3)nc3cccnc32)cc1 | inactive
c1ccc(-c2noc(-c3cccs3)n2)nc1 | 10 µM (active)
COc1ccc(OC)c2sc(N3CCN(C(=O)C4COc5ccccc5O4)CC3)nc12 (configuration not stated) | inactive
CCc1cc2c(-c3ccccc3)cc(=O)oc2c2c1OCN(Cc1ccc(C)cc1)C2 | inactive
CC(C)(C)c1ccc(C(=O)NCC(=O)OCN2C(=O)c3ccccc3C2=O)cc1 | inactive
CC(C)C(OC(=O)c1cccs1)C(=O)NC1CCCCC1 (configuration not stated) | inactive
CCCn1c(=N)c(C(=O)NCc2ccccc2)cc2c(=O)n3cccc(C)c3nc21 | inactive
CCc1nc2ccc(C(=O)N3CCN(c4cc(Cl)ccc4C)CC3)cc2nc1CC | inactive
CN(C(=O)CSc1nc2ccccc2n1Cc1ccccc1C#N)c1ccccc1 | inactive
Cc1ccc2nc(/C(C#N)=C/c3ccccc3F)[nH]c2c1 | inactive
COc1cccc(C2C(C(=O)Nc3ccc(C)cc3C)=C(C)Nc3c(C(=O)Nc4ccccc4)cnn32)c1 (configuration not stated) | inactive
CCC(CC)c1nn2cc(-c3ccccc3)nc2s1 | 6.31 µM (active)
O=C(NCc1ccccc1)C1CCN(S(=O)(=O)c2ccc3[nH]c(=O)ccc3c2)CC1 | inactive
COc1ccc(C(=O)COC(=O)CCCC(=O)Nc2cc(C(F)(F)F)ccc2Cl)cc1 | inactive
Cc1ccc(NC(=O)c2cn3c4c(ccc(Cl)c4c2=O)OC(C)C3)cc1C (configuration not stated) | inactive
O=C(Nc1ccc(OC(F)(F)F)cc1)C1CCCN(S(=O)(=O)c2ccc(Br)s2)C1 (configuration not stated) | inactive
CC(=O)c1ccc(NC(=O)Nc2ccc([N+](=O)[O-])cc2C)cc1 | inactive
COc1ccc(-n2ccnc(NCCc3ccc(Cl)cc3)c2=O)cc1OC | inactive
Cn1c(=O)c2c(nc(Oc3ccc(C#N)cc3)n2Cc2ccc(Cl)cc2Cl)n(C)c1=O | inactive

Compound | Potency
Cc1cccc(OCc2ccc(C(=O)Nc3ccc(F)cc3)cc2)c1 | inactive
O=C(Cn1cnc2c(oc3ccccc32)c1=O)Nc1ccc(OC(F)(F)F)cc1 | inactive
CN(C)CCCO/N=C(\c1ccccc1)c1ccncc1 | inactive
O=C(COc1ccccc1)OCc1cc(=O)n2nc(-c3cccs3)sc2n1 | inactive
Brc1ccc(-c2noc(-c3ccccc3)n2)o1 | inactive
Cc1ccc2nc3c(cc(C(=O)NC4CCCCC4)c(=N)n3C(C)C)c(=O)n2c1 | inactive
Cn1c(=O)cc(OCC(=O)N2CCN(c3ccccc3F)CC2)c2ccccc21 | inactive
CCOc1ccc(NC(=O)CN2CCN(CC(=O)Nc3ccc(OC)cc3)CC2)cc1 | inactive
Cc1ccccc1CSCCNC(=O)c1ccc(Cl)c(S(=O)(=O)N2CCOCC2)c1 | inactive
CCNC(=O)Cn1nc(C)n2c(cc3c(OC)cccc32)c1=O | inactive
COC(=O)c1c(NC(=O)c2ccc(Cl)c(Cl)c2)sc2c1CCCC2 | inactive
CC(C)Cn1c(C2CC(=O)N(c3ccccc3Cl)C2)nc2ccccc21 (configuration not stated) | inactive
CC(C)NC(=S)N1CCN(S(C)(=O)=O)CC1 | inactive
CCOc1ccc(CNC(=O)CCc2c(C)nn(-c3ccc(N4CCCCC4)nn3)c2C)cc1 | inactive
O=C(Cc1c[nH]c2ccccc12)N/N=C/c1cccc(F)c1 | inactive
Cc1cccc(NC(=O)Cn2cc(S(=O)(=O)Cc3ccccc3Cl)c3ccccc32)c1 | inactive
Cc1nc2ccc(S(=O)(=O)N(CC(=O)Nc3ccc(F)cc3)Cc3ccccc3)cc2s1 | inactive
Cc1ccccc1CSc1nc(-c2ccccc2)nc2c1Cc1c(CO)cnc(C)c1O2 | inactive
O=C(CSc1nccn1Cc1ccc(Cl)cc1)NCc1ccccc1 | inactive
CCOC(=O)c1ccc(NC(=O)C2CC(=O)NC(=Nc3ccc(C)c(C)c3)S2)cc1 (configuration not stated) | inactive
CCOC(=O)CSc1nc2ccc(C)cc2[nH]1 | inactive
Cc1ccc(CNC(=O)CCNS(=O)(=O)c2ccc3c(c2)oc(=O)n3C)cc1 | inactive
CCN(Cc1ccccc1)C(=O)c1cn(-c2cccc(OC)c2)c(=O)c2ccccc12 | inactive
Cc1cc(OCC(=O)Nc2ncn[nH]2)c(C)c(C)c1Br | inactive

Compound | Potency
Cc1cc2c(cc3c(SCc4nc(-c5ccccc5)oc4C)nnc(C)n32)o1 | inactive
CN(C)c1ccc(NC(=O)CSc2nc(-c3ccco3)cc(C(F)(F)F)n2)cc1 | inactive
Cc1cc(C)c2oc(-c3cccc(NC(=O)c4cccc(F)c4)c3C)nc2c1 | inactive
CCOC(=O)c1cc2c(=O)n3ccccc3nc2n(CCCOC)c1=NC(=O)C(C)Oc1ccccc1 (configuration not stated) | inactive
Cc1ccc(-n2nnnc2CNC(=O)c2ccccc2C)cc1C | inactive
CCC(=O)NCc1cc(-c2nn(C)c(=O)c3ccccc23)ccc1OC | inactive
Cc1c(NC(=O)C(C)(C)C)cccc1-c1nc2ccccc2s1 | 10 µM (active)
CCc1ccc(CNC(=O)C2CCN(c3nn4cc(-c5ccc(F)cc5)nc4s3)CC2)cc1 | inactive
Cc1ccc(-c2nnc(SCC(=O)N/N=C/c3cccs3)n2-c2ccc(C)cc2)cc1 | inactive
COc1ccc(S(=O)(=O)c2c(Nc3cccc(Cl)c3)sc(C(=O)c3ccccc3)c2N)cc1 | inactive
Cc1ccc(-n2c(CNc3ccc(F)cc3)nnc2SCC(=O)N2CCOCC2)cc1 | inactive
CCOc1ccc(NC(=O)c2cnn(-c3ccccc3)c2-n2cccc2)cc1 | inactive
COc1ccc(S(=O)(=O)n2nc(C)c(S(=O)(=O)N3CCCCCC3)c2C)cc1 | inactive
CCC(C)NC(=O)c1ccccc1NC(=O)c1ccccc1N(C)S(C)(=O)=O (configuration not stated) | inactive
CC(=O)Nc1cc(C(=O)NCc2ccc(F)cc2)ccc1Sc1ccc(F)cc1 | inactive
CCCC(=O)Nc1ccc2oc(-c3ccc(O)c(Br)c3)nc2c1 | inactive
COc1cccc(C(=O)NCC(=O)OCc2cc(=O)n3ccsc3n2)c1 | inactive
COc1ccc(C(=O)OCC(=O)NC(=O)CCSc2ccccc2)cc1 | inactive
Cc1c(NC(=O)Cc2ccccc2)cccc1-c1nc2cccnc2s1 | inactive
CCC(C(=O)Nc1cccc(-c2nc3cccnc3s2)c1C)c1ccccc1 (configuration not stated) | inactive
CCCOc1ccc(C2c3c(-c4ccccc4O)n[nH]c3C(=O)N2Cc2cccnc2)cc1 (configuration not stated) | inactive
C/C(CC(=O)Nc1ccc(Cl)cc1)=N\NC(=O)C(=O)NCCO | inactive
COc1ccc(NC(=O)CSc2nc3ncccc3[nH]2)c(OC)c1 | inactive
COc1ccc(-c2nc(SCC(=O)N3CCCCC3C)n[nH]2)cc1 (configuration not stated) | inactive

Compound | Potency
CCNC(=S)N1CCC(c2nc3cc(C)c(C)cc3[nH]2)CC1 | inactive
COc1ccc(C(=O)Nc2onc3c2CCCC3)cc1 | 7.94 µM (active)
CCC1(C)CC(=O)c2c(ccc3oc(C(=O)Nc4ccc(C(C)=O)cc4)c(C)c23)O1 (configuration not stated) | inactive
CN(CC(=O)Nc1cccc(C(F)(F)F)c1)S(=O)(=O)c1cccs1 | inactive
Cc1cccc(N2CCN(C3=C(c4ccccc4)C(=O)c4ccccc43)CC2)c1C | inactive
Cc1ccc(C)n1-c1nnc(N2CCC(C(=O)NCc3ccccc3Cl)CC2)s1 | inactive
COc1ccc(-c2csc(-c3c(N)c(C(=O)c4ccc(OC)c(OC)c4)n4ccccc34)n2)cc1 | inactive
COc1ccc(N2CCN(c3cc(C)nc4nncn34)CC2)cc1 | inactive
Cc1nn2c(=O)cc(COC(=O)c3ccccc3NC(=O)COc3ccccc3C)nc2s1 | inactive
O=C(NCC(c1ccc(Cl)cc1)N1CCOCC1)c1ccccc1F (configuration not stated) | inactive
CCCCOc1ccc(CN2C(=O)C(=O)c3cc(Br)cc(C)c32)cc1OC | 35.5 µM (active)
COc1ccc(C(=O)NCC(c2ccc(N(C)C)cc2)N2CCc3ccccc32)c(OC)c1 (configuration not stated) | inactive
Cc1ccc(CSc2nc3ccsc3c(=O)n2CCC(C)C)cc1 | inactive
COc1ccc(CNC(=O)CS(=O)Cc2nc(-c3cccc(C)c3)oc2C)cc1 (configuration not stated) | inactive
Cc1ccccc1Nc1nn2c(=O)c3ccc(C(=O)NCCc4ccc(Cl)cc4)cc3nc2s1 | inactive
CCOC(=O)NC(=O)CSc1nnc(SCCC(=O)O)s1 | inactive
CCOC(=O)c1c(C)[nH]c(CCC(=O)NCCCN2CCN(c3cc(C)ccc3C)CC2)c1C | inactive
COc1cccc(C(c2c(O)cc(C)n(Cc3ccco3)c2=O)N2CCN(c3ccccc3)CC2)c1 (configuration not stated) | inactive
Cc1ccc(CNC(=O)CCC(=O)N2CC(C)Sc3ccccc32)cc1 (configuration not stated) | inactive
Cc1ccc(CN2CCC(CNC(=O)c3cnn(-c4ccccc4Cl)c3C3CCN(C(=O)OC(C)(C)C)CC3)CC2)cc1 | inactive
Cc1ccccc1NC(=O)CN1C(=O)C(C)(C)c2ccccc21 | inactive
